Data reported in ChEMBL document CHEMBL3988442, “University of Dundee, Small-Polar-MMV Screening Library” (2021).

Legend:
[1] = biological target: T1, Aspartate--tRNA(Asp/Asn) ligase (Mycobacterium tuberculosis (strain ATCC 25618 / H37Rv)) (UniProt P9WFW3); experiment: Assay for Asp RNA synthetase-1 from Mycobacterium tuberculosis; type: functional; set-up: scale not given: direction of the effect not stated beside the values; conditions: 30 µM; further: in the data most compounds retested in dose-response had high values
T1 sequence (whole entry): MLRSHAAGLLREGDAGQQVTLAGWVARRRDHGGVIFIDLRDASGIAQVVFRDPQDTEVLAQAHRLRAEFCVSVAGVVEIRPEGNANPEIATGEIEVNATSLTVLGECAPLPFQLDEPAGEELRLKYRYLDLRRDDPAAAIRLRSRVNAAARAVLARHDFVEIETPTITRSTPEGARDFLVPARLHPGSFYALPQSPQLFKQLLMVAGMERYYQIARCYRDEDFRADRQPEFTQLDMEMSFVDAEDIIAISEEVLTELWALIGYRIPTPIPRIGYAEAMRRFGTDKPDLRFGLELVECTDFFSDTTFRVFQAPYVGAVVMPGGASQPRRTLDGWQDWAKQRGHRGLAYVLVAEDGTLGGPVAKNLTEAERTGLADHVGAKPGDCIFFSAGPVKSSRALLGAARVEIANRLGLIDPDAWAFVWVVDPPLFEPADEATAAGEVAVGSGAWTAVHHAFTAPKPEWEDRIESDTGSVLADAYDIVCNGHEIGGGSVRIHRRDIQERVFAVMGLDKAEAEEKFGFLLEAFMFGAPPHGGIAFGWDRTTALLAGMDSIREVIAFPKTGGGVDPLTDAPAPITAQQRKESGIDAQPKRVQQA

[2] = biological target: Shiga toxin 2 (Escherichia coli O157:H7) (UniProt P09385+P09386); experiment: E. coli 0.157:H7 Shiga Toxin SOP - stx2 screening assay; type: functional; set-up: scale not given: direction of the effect not stated beside the values; conditions: 30 µM

Row | SMILES | Percent Effect [1] | Percent Effect [2]
1 | COc1ccc(OCC(=O)NC(C)c2ccc(F)cc2)c(C(=O)O)c1 (stereo not drawn) | 0.691% | 12%
2 | COCc1cn([C@@H]2c3ccccc3C3(CCNCC3)[C@H]2O)nn1 | 3.45% | 8.95%
3 | Cn1ccnc1CN1CCOCC(Cc2ccccn2)C1 (stereo not drawn) | -1.22% | 17.1%
4 | O=C(CCc1ccccc1)N1CCn2cc(Cn3cncn3)nc2C1 | -1.12% | -10%
5 | Cn1cc(C[C@H]2[C@H](N3CCOCC3)CCN2C(=O)c2ccco2)cn1 | -2.37% | -0.123%
6 | Cc1cccnc1C(=O)N1CCCCC1c1[nH]ncc1S(C)(=O)=O (stereo not drawn) | 5.01% | 6.84%
7 | Cc1nn(C)c(C)c1C1CCCN1C(=O)c1cc[nH]n1 (stereo not drawn) | -5.05% | 11.4%
8 | Fc1ccc(CN2CC[C@H]3O[C@@H](COCC4CCOCC4)CC[C@H]32)cc1 | 0.838% | -14.5%
9 | O=C1C[C@H]2[C@@H](CCN2C(=O)c2ccccc2)N1CCN1CCOCC1 | -3.74% | -0.799%
10 | COCCO[C@H]1CCN(C(=O)c2cc(C)on2)[C@H]1Cc1ccccc1 | -1.39% | -1.24%
11 | CSc1ccsc1C(=O)N1CCN(CC(C)(C)O)CC1 | 2.72% | -13.5%
12 | CN(Cc1ccco1)Cc1ccccc1CNC(=O)c1cc[nH]n1 | 0.435% | 9.38%
13 | Cc1ccc(CN2C[C@@H]3COC[C@@H](NS(C)(=O)=O)[C@@H]3C2)o1 | 1.98% | -1.23%
14 | CNC(=O)N1C[C@H]2CC[C@@]3(N=C(c4ccccc4)NC3=O)[C@H]2C1 | 4.9% | -20.9%
15 | CN(C)CCN1CCC2(CC1)CN(c1cccnc1)C(=O)CO2 | 4.6% | -5.11%
16 | Cc1nc(CN(Cc2cccs2)C2CCS(=O)(=O)C2)oc1C (stereo not drawn) | -1.77% | 34.6%
17 | Cc1c(C)n(Cc2ccccn2)c2nc3c(c(N)c12)CCCC3 | -2.53% | -3.33%
18 | Cn1cccc1C(=O)N1CC[C@H]2C[C@@H](c3ccncn3)O[C@@H]2C1 | -6.89% | 7.29%
19 | c1cncc(N2CCOCC3(CCCN(c4nncs4)C3)C2)c1 (stereo not drawn) | 2.36% | -5.55%
20 | CC(C(=O)Nc1ccc(N2CCCC2)nc1)n1cncn1 (stereo not drawn) | 0.459% | 11.3%
21 | Cc1cc2n(n1)CC(CNCc1ccnc(-n3ccnc3C)c1)CN2 (stereo not drawn) | -2.39% | -3.5%
22 | Cc1ccc(NC2CCN(C(=O)c3ccsc3)CC2)nn1 | -2.79% | -2.79%

Row | SMILES | Percent Effect [1] | Percent Effect [2]
23 | CSCCC(CO)NC(=O)c1sc(-c2ccccc2Cl)nc1C (stereo not drawn) | -2.58% | -30.8%
24 | Cc1nn(C)c(C)c1C1CCCN1Cc1nc(-c2ccco2)oc1C (stereo not drawn) | -1.54% | 22.6%
25 | Cc1ccc(NC(=O)Cn2cc(I)cn2)cc1 | 1.25% | -45.6%
26 | O=C(Nc1cnccn1)[C@@H]1COC[C@H]2CN(C3CCCC3)C[C@H]21 | -5.7% | 18%
27 | CCn1cc(NC(=O)C2CCN(Cc3ccccc3C#N)CC2)cn1 | 1.7% | -53.9%
28 | Cc1cc(C)n(CC2CCCN2C(=O)c2ccc(C(N)=O)cn2)n1 (stereo not drawn) | -3.07% | -49.3%
29 | CC(C)c1nc(C2CCCN2CC(=O)N2CCNC2=O)no1 (stereo not drawn) | 1.61% | -10.5%
30 | CC(=O)N1CCC2(CCCN(Cc3ccc(Cl)c(C(F)(F)F)c3)C2)C1 (stereo not drawn) | 6.54% | 4.87%
31 | O=C(c1cccc2[nH]ncc12)N1CCCC1c1noc(C2CC2)n1 (stereo not drawn) | -4.54% | 0.232%
32 | CCn1cc2c(n1)CN(CC1CC1)CC2COCC1CC1 (stereo not drawn) | -2.72% | -2.1%
33 | CC(C)S(=O)(=O)NCC1CCCN(C(=O)c2ccc3c(c2)OCCO3)C1 (stereo not drawn) | 6.79% | -18.1%
34 | CC(NC(N)=O)C(=O)N(C)CCCc1cc(-c2ccccc2)no1 (stereo not drawn) | 3.41% | 22.8%
35 | CC(C)n1ccnc1CN1CCCN(C(=O)CC2C=CCC2)CC1 (stereo not drawn) | 1.91% | -0.917%
36 | c1cnc(N2CCC3(COCc4cnc(-c5cccnc5)nc43)C2)nc1 (stereo not drawn) | 2.15% | -3.56%
37 | Cc1ccc(CN2CCc3ncc(CNS(C)(=O)=O)n3CC2)o1 | 1% | -24.4%
38 | Cc1ccoc1C(=O)N1CCO[C@H]2[C@H](OCC3CCOCC3)CC[C@@H]21 | -4.72% | -15.8%
39 | COc1ccc(OCc2nc(C(=O)N3CC[C@H](O)[C@@H](O)C3)co2)cc1 | -0.903% | 8.98%
40 | Fc1cnc(N2CCn3cc(CNc4ccccn4)nc3C2)nc1 | 1.02% | -67.4%
41 | CCOCCn1nc(C)cc1C(=O)N1CCN(C(C)C)C(CC)C1 (stereo not drawn) | -1.08% | 10.1%
42 | Cc1ccc(-c2nc(CN3CCN(S(=O)(=O)N(C)C)CC3)cs2)o1 | 2.34% | -12.2%
43 | Cc1n[nH]c(C2CN(C(=O)c3cnc[nH]3)CCO2)n1 (stereo not drawn) | 1.76% | 23.8%
44 | CN(Cc1ccc(F)cc1)C(=O)CN1CCCC(Cn2cncn2)C1 (stereo not drawn) | -5.51% | 5.36%
